Screening results deposited in PubChem by National Center for Advancing Translational Sciences (NCATS).
Tau fluor cs: counter-screen for tau fibril formation inhibitors. Potency, µM (titrated, usually from 57.7 µM), for the others: at the highest dose activity change, negative = decrease. tau K18 P301L Alexa594 fluorescence, heparin fibrillization. actives 0.93% (n = 280,000); further: potency means the concentration at half of the fitted maximal effect; nearly all actives have a fitted effect of over 55% in size
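Human tau K18 P301L (15 uM unlabeled, 0.24 uM Alexa 594-labeled) in 100 mM sodium acetate pH 7 with 20 uM heparin, 6 hr at 37 C. ThT 30 uM added, 1 hr ambient; Alexa 594 FP and total fluorescence read at 555/632 nm.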
Tau ThT inhib: blocks human tau fibril formation measured by thioflavin T | P10636 | recombinant tau K18 P301L (four-repeat tau fragment), heparin-induced fibrillization, ThT fluorescence | Potency, µM (titrated, usually from 57.4 µM), for the others: at the highest dose activity, negative = inhibition, most hits filed as inhibitors | actives 2.1% (n = 270,000) | AID 1460; further: potency means the concentration at half of the fitted maximal effect; nearly all actives have a fitted effect of over 55% in size
Target sequence (P10636 561-689 P618L limits assumed): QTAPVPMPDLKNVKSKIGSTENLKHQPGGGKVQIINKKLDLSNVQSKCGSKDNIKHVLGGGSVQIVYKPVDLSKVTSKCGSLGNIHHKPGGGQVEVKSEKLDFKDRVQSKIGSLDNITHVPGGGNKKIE
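Recombinant human tau K18 fragment […] carrying P301L, 15 uM unlabeled plus 0.24 uM Alexa 594-labeled, was fibrillized with 20 uM heparin in 100 mM sodium acetate pH 7 for 6 hr at 37 C; 30 uM ThT fluorescence read after 1 hr.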
Tau fibril FP: blocks human tau fibril formation measured by polarization. P10636. K18 P301L tau heparin fibrillization, Alexa594 FP, 6 h. Potency, µM (titrated, usually from 57.7 µM), inactives show at the highest dose activity, negative = inhibition, actives largely listed as inhibitors. actives 0.39% (n = 280,000); further: potency means the concentration at half of the fitted maximal effect; nearly all actives have a fitted effect of over 55% in size
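Human K18 P301L fragment (15 uM unlabeled plus 0.24 uM Alexa 594-labeled) in 100 mM sodium acetate pH 7 with compound, aggregation induced by 20 uM heparin for 6 hr at 37 C. ThT (30 uM) added for 1 hr, then Alexa 594 FP read.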
FBPA coupling cs: counter-screen for Giardia aldolase inhibitors: coupling enzyme system | actives 0.67% (n = 290,000) | activity change, negative = inhibition, % at 58.2 µM, hits read low | coupling enzyme system counterscreen, AmpLite Red fluorescence; in the data active means activity change below about -30%
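Final compound at 57.5 uM, incubated 10 min at RT with coupling enzyme reagent (glyceraldehyde-3-phosphate), then 20 min with substrate and AmpLite Red detection. Fluorescence read at 525/598 nm; tests interference with the coupling assay, not aldolase inhibition.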
USP1 inh: inhibitors of human USP1/UAF1 deubiquitinase; O94782; recombinant USP1/UAF1, Ub-Rhodamine cleavage fluorescence; Potency, µM (top dose mostly 57.1 µM), without a hit: at the highest dose activity change, negative = inhibition, most hits filed as inhibitors; actives 0.23% (n = 390,000); further: potency means the concentration at half of the fitted maximal effect; nearly all actives have a fitted effect of over 60% in size
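USP1/UAF1 complex (1 nM) preincubated 15 min at room temperature with compound, then Ub-Rho substrate (150 nM final) added. Kinetic fluorescence at 480/540 nm over 6 reads at 60 s intervals; 50 mM HEPES pH 7.8, 0.5 mM EDTA, 0.1 mg/ml BSA, 1 mM TCEP, 0.01% Tween-20.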
Active calls of the source: *; ? = inconclusive; · = no result shown; ! = repeats disagree; [ ] = remark or other dose. Rows were chosen to be rich in hits. Some 2.3% of all compounds tested hit in one or more screens of this group. Unless noted, the call rests on the fitted dose curve; in most records, active means well fitted curve in the direction sought with a large enough effect; inconclusive means small, poorly fitted or top-dose-only effect, or another doubt; inactive means no such curve, though single readings can be large; an effect the other way counts as inactive or inconclusive. On the % scale 0 is the no-effect control and ±100 the full control effect.

SMILES | Tau fluor cs | Tau ThT inhib | Tau fibril FP | FBPA coupling cs | USP1 inh
CCOCCc1nn2c(=O)cc(COC(=O)COc3ccc(C)c(C)c3)nc2s1 | -5% | -8% | 4% | · | 16%
CCOC(=O)c1c(C)n(-c2ccccc2)c2ccc(OC(=O)COc3ccc(Cl)cc3)cc12 | -10% | -14% | -11% | · | 9%
CCn1c(C)nc2cc(C(=O)N/N=C/c3ccc(N4CCOCC4)cc3)ccc21 | -20% | 8.9µM* | 4% | 0 | -15%
CN(C)c1ccc(NC(=O)N2CCOCC2)cc1 | 0% | 6% | 1% | -32* | -10%
COC(=O)C(CCCN1C(=O)c2ccccc2C1=O)(NC(C)=O)c1nn[nH]n1 (configuration not stated) | -11% | -13% | 1% | -1 | -22%
CCCCC1=CC2=CC(=O)C(C)(OC(=O)CC)C(=O)C2=CN1C(CO)CO (configuration not stated) | -1%[11.6 µM] | 1%[11.5 µM] | -1%[11.6 µM] | -42*! | ?
CC1=CC(C)(C)Nc2ccc(OC(=O)CCN3C(=O)c4ccccc4C3=O)cc21 | ? | ? | ? | -4 | -22%
Cc1ccc(NC2=CC(=O)C(=O)c3ccccc32)cc1 | ? | 25µM* | ? | -56* | 25µM*
Cc1nc2cc(-c3ccsc3-n3c(C)ccc3C)[nH]n2c(=O)c1Cl | ? | 14µM* | ? | -1 | -16%
CCSc1nnc2c(Cl)cc(Cl)cn12 | 7% | 0% | 7% | 0 | -1%
CC(=O)c1ccc(OC(=O)CCc2nc3ccccc3s2)cc1 | -16% | 16µM* | ? | -2 | -16%
Cc1cc(C(=O)O)ccc1N/C=C1\CCCC(C)C1=O (configuration not stated) | -5% | -15% | 2% | 1 | -5%
COc1cccc(CNC(=O)C(Cc2ccccc2)NS(=O)(=O)c2ccc3c(c2)CCN3C(C)=O)c1 (configuration not stated) | -13% | -2% | 5% | · | ?
CCC(Sc1nc2cc3c(cc2c(=O)n1CCCCCC(=O)NCc1ccc2c(c1)OCO2)OCO3)C(=O)NCCCOC (configuration not stated) | -3% | 5% | 0% | · | -19%
C[n+]1ccc(/C=N/Nc2nc(Cl)c(C#N)c(Cl)c2Cl)cc1 | 11µM*[quencher] | 13µM* | -5% | -1 | -4%
Cc1ccc(S(=O)(=O)N2CCN(C(=O)c3cc(-c4ccc(Br)cc4)n[nH]3)CC2)c(C)c1 | -1% | -7% | ? | · | -28%
CCOc1cc(N2CCOCC2)c(OCC)cc1NC(=O)c1ccc(C)cc1 | -18% | -6% | 9% | -31* | -18%
O=C(O[C@@H]1Cc2c(O)cc(O)cc2OC1c1ccc(O)c(O)c1)c1cc(O)c(O)c(O)c1 (some centres not stated) | 13µM*[quencher] | 16µM* | ? | -2 | ·
CC(=O)Nc1sc(N/N=C\c2ccco2)nc1-c1cccs1 | ? | 16µM* | ? | 2 | -4%
CC(=O)Nc1ccc(Nc2ccc3cc(S(=O)(=O)N4CCCCC4)ccc3n2)cc1 | 14µM*[quencher] | ? | 14% | · | ?
Cc1cccc(C)c1-n1ncc(C(=O)N2CCN(c3ccccn3)CC2)c1C1CCN(C(=O)OC(C)(C)C)CC1 | -6% | -17% | -2% | · | -5%
O=C1SC(SCc2ccccc2)=N/C1=C\c1ccco1 | -23% | ? | -4% | -1 | 1%
Cc1onc(C(=O)Nc2c(C)n(C)n(-c3ccccc3)c2=O)c1[N+](=O)[O-] | ? | · | -12% | -31* | -10%
Cc1ccc(-c2nc3ccc(Cl)cn3c2Nc2ccc3c(c2)OCCO3)s1 | ? | 2% | 6% | · | -14%
O=C1OC2(CCCCC2)CC2=C1C1O[C@](CCCCN3C(=O)c4ccccc4C3=O)(Cc3ccccc31)O2 | · | · | · | -2 | ·
SMILES | Tau fluor cs | Tau ThT inhib | Tau fibril FP | FBPA coupling cs | USP1 inh
Cc1ccc([C@H]2C[C@@H](O)[C@H](n3cc(COC(=O)c4ccccc4)nn3)CN2C(=O)c2cccs2)cc1 | · | · | · | · | -3%
Oc1ccc(N=Nc2n[nH]c(-c3ccc(Br)cc3)n2)cc1 | ? | 2.2µM* | -15% | -2 | -7%
COC(=O)NC(/C=C/c1ccco1)[C@@]1(C(=O)OC)CCCC1=O (some centres not stated) | -13%[11.6 µM] | ? | ? | -3 | ·
O=[N+]([O-])c1ccccc1C1Nc2cccc3cccc(c23)N1 | ? | ? | -5% | -12 | -25%
CCOc1ccc(-c2nc(SCC(=O)NC3CCCC3)c(-c3ccccc3)[nH]2)cc1OC | 13µM*[quencher] | ? | ? | · | -22%
O=C(Nc1nnc(S(=O)(=O)N2CCN(c3ccc(F)cc3)CC2)s1)c1ccc(Cl)cc1 | -22% | ? | -8% | · | 1%
O=C(CSc1c2c(nc3cc(Cl)ccc13)CCCC2)N1CCN(c2ccccc2F)CC1 | -26% | ? | -9% | · | -19%
OC[C@H]1OC(O)[C@@H](O)[C@@H](O)[C@H]1O (some centres not stated) | · | · | · | -1 | ·
CN1CCN(C(=O)C(=O)Nc2c3c(nn2-c2cccc(Cl)c2)CSC3)CC1 | -8% | -6% | -4% | · | -10%
FC(F)(F)c1cnc(/C=C/Nc2ccccc2Cl)c(Cl)c1 | -8% | -16% | 3% | -1 | -12%
Cc1ccc(C)c(CSC2=NC(C)(C)Nc3ccccc32)c1 | 11µM*[quencher] | ? | 1% | · | -14%
Cc1sc(-c2ccncc2)nc1OC(=O)c1ccc(Cl)cc1 | -19% | ? | -4% | 0 | -8%
COc1ccc(OC)c(C2CC(=O)N3CN(c4cccc(Cl)c4C)CSC3=C2C#N)c1 (configuration not stated) | ? | 28µM* | 32µM* | -28 | -17%
Cc1ccsc1C=C1C(=O)c2ccccc2C1=O | ? | 14µM* | -2% | 1 | -18%
CCOc1ccc(CCNC(=O)CCNS(=O)(=O)c2ccc3c(c2)CCN3C(C)=O)cc1OCC | · | · | · | 1 | -16%
CCNc1ccccc1CP(=O)(c1ccccc1)c1ccccc1O (configuration not stated) | · | · | · | -58* | ?
Cc1ccccc1C(=O)N1CCN(c2ccc(NC(=O)c3ccc4c(c3)OCO4)cc2)CC1 | ? | 13µM* | 7% | 3 | ?
COc1cc(C2c3[nH]c4ccccc4c3C[C@H]3C(=O)N(C4CC4)CC(=O)N23)ccc1OC(C)C (some centres not stated) | · | · | · | 1 | -17%
COc1ccc(C2CC(c3ccccc3)=NN2c2ccc(/C=N/NC(=O)c3ccncc3)cc2)cc1 (configuration not stated) | 13µM*[quencher] | ? | ? | 0 | ?
CN(C)c1ccc(NC(=O)c2cccc(C(=O)Nc3ccc(N(C)C)cc3)n2)cc1 | ? | 16µM* | 6% | -7 | -22%
COc1cc(OC)nc(-n2ncc(Br)c(Br)c2=O)n1 | -13% | 10µM* | ? | -2 | -24%
